Source: PubChem BioAssay (NCATS)
Inconclusive results are not listed. The source made the active and inactive calls. Calls follow the shape of the dose curve; as a rule, active = well fitted activation curve with a large enough effect; inconclusive = small, poorly fitted or top-dose-only effect; inactive = flat fitted curve, though single readings scatter. Where a SMILES comes first, the peptide text is derived from it. [ ]: non-standard residue; d: D form. PhLac = O=C(O)[CH](O)Cc1ccccc1; NMeV = CN[CH](C(=O)O)C(C)C

Assay: Primary redox qHTS assay for identification of artifact compounds. (AID 1845223);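 also: 0% = DMSO and 100% = reference compound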
Settings: Amplex Red/HRP redox cycling with DTT, fluorescence; series mostly up to 53.8 µM; redox activity (% of DA3003): at the top concentration
Method in brief: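 Amplex Red (25 uM) and HRP (250 mU/mL) in HBSS, with compounds for 15 min, then 250 uM DTT for 30 min, room temperature, dark. Fluorescence 525/598 nm read; normalized to DMSO and 10 uM DA3003; Hill fit.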

| Compound | redox activity (% of DA3003) |
| --- | --- |
| O=C(/C=C/c1ccc(O)cc1)OCC1=C[C@@H](O)[C@@H]2C=CO[C@@H](O[C@@H]3O[C@H](CO)[C@@H](O)[C@H](O)[C@H]3O)[C@H]12 | -0.336% [at 25.6 µM] (inactive) |
| CC1=CC2(O)/C=C/C(C)(O)CC(O)/C=C/C(=O)OC23C(=O)NC(CC(C)C)C3C1C (centres undefined) | 12.6% [at 25.6 µM] (inactive) |
| CC(=O)O[C@H](C[C@@H](C)[C@H]1C(=O)[C@H](O)[C@@]2(C)[C@@H]3CCC4C(C)(C)[C@@H](O[C@@H]5OC[C@H](O)[C@H](O)[C@H]5O)CC[C@@]45C[C@@]35CC[C@]12C)[C@@H]1OC1(C)C (some centres undefined) | 19% [at 25.6 µM] (inactive) |
| CC1CCC2C(C)(C)C(O)CCC2(C)C12Cc1c(O)cc3c(c1O2)CN=C3N (centres undefined) | 13.8% (inactive) |
| C=CC1(C)CC(O)C2(CCC3C(C)(C(=O)O)CCCC3(C)C2=O)C1 (centres undefined) | -8.94% (inactive) |
| C=C[C@H]1[C@H](O[C@@H]2O[C@H](CO)[C@@H](O)[C@H](O)[C@H]2O)OC=C(C(=O)OC)[C@H]1C[C@@H]1N[C@H](C(=O)O)Cc2c1[nH]c1ccccc21 | 7.24% [at 25.6 µM] (inactive) |
| CC(C)C(C(=O)N1CCCC1C(=O)O)N(C)C(=O)C(O)Cc1ccccc1 (centres undefined) (H-[PhLac]-[NMeV]-Pro-OH; configuration not given here) | 1.65% (inactive) |
| COc1cc(/C=C/C(=O)OC2CC3CCC2(C)C3(C)C)ccc1O (centres undefined) | -13% (inactive) |
| CCC[C@@H]1C[C@@H](C(=O)N[C@@H]([C@H]2O[C@H](SC)[C@H](OP(=O)(O)O)[C@@H](O)[C@H]2O)[C@H](C)Cl)N(C)C1 | -6.06% [at 25.6 µM] (inactive) |
| COC(=O)[C@]12C(=O)C(C)=C(O)[C@@]1(C)C(C)=CC1[C@@]34CC[C@@H](OC(C)=O)C(C)(C)C3[C@H](C[C@]12C)OC4=O (some centres undefined) | -11.6% [at 25.6 µM] (inactive) |
| O=C(O)C[C@@H](NC(=O)c1cc(-c2ccc(-c3ccncc3)cc2)cs1)c1ccccc1 | 12.3% (inactive) |
| CC(=O)OC(CSC1CCC(=O)OC(C)CCC(=O)C1)C(=O)O (centres undefined) | -8.16% (inactive) |
| COc1cc2c(cc1O)C1(Cc3ccc4c(c3C1=O)OCO4)N(C)CC2 (centres undefined) | 8.77% (inactive) |
| O=C(c1ccccn1)c1cnn2c(-c3ccncc3)ccnc12 | -6.65% (inactive) |
| CC(=O)OC[C@]12[C@H](OC(C)=O)C(=O)[C@@H]3[C@@H](OC(C)=O)[C@@]14O[C@@]3(C)COC(=O)c1cccnc1[C@@H](C)[C@H](C)C(=O)O[C@@H]([C@H](OC(C)=O)[C@@H]2OC(C)=O)[C@]4(C)O | 8.94% [at 25.6 µM] (inactive) |
| O=C(/C=C/c1ccc(O)cc1)OC[C@]12O[C@H]1[C@@H](O)[C@@H]1C=CO[C@@H](O[C@@H]3O[C@H](CO)[C@@H](O)[C@H](O)[C@H]3O)[C@@H]12 | -0.521% [at 25.6 µM] (inactive) |
| C=CC1C(O[C@@H]2O[C@H](CO)[C@@H](O)[C@H](O)[C@H]2O)OC=C(C(=O)OC)C1CC(=O)O (some centres undefined) | -2.11% [at 25.6 µM] (inactive) |
| CC(C)(C)c1cc(CN2CCN(CC(O)c3ccc(Cl)cc3)CC2)cc(C(C)(C)C)c1O (centres undefined) | -1.33% (inactive) |
| CC(=O)c1c(C)cc(O)cc1O[C@@H]1O[C@H](CO)[C@@H](O)[C@H](O)[C@H]1O | -16.8% (inactive) |
| CC(C)(O)C1=CCC23COC(C2)C(O)(C(=O)O)CCC13 (centres undefined) | -12.6% (inactive) |

| Compound | redox activity (% of DA3003) |
| --- | --- |
| CC1=CC(=O)CC(C)(C)C1CCC(C)OC1OC(COC(=O)c2cc(O)c(O)c(O)c2)C(O)C(O)C1O (centres undefined) | -2.9% [at 25.6 µM] (inactive) |
| C=C1C2=CC(O)C(C)C1(C)CC/C(C)=C/CCC1(C)OC1C2=O (centres undefined) | 0.154% (inactive) |
| CC(/C=C/C1(O)C(C)(C)CC(O)CC1(C)O)OC1OC(CO)C(O)C(O)C1O (centres undefined) | -14.9% [at 25.6 µM] (inactive) |
| C[C@@H]1CC[C@]2(C)C3(C)CC[C@@]2(OC3=O)[C@@]12C[C@H](c1ccoc1)OC2=O | -5.36% (inactive) |
| Cc1c(N2C(=O)c3ccc(C(=O)O)cc3C2=O)c(=O)n(-c2ccccc2)n1C | -3.29% (inactive) |
| CC1=C2[C@@H]([C@H](C)CC[C@H]2/C=C(\C)C(=O)O)[C@H](O)C1 | -16.4% (inactive) |
| CC(=O)O[C@H]1[C@H](C)[C@@H](O)[C@H]2[C@@H]1C=C(C(=O)O)[C@H]1C[C@@H]3[C@H]([C@H]21)[C@H]1C(=O)O[C@@H]2CC[C@@]3(C)O[C@]1(O)[C@@H]2C | -18.3% [at 25.6 µM] (inactive) |
| CC1(C)O[C@@]2(C)CC[C@@H]1C[C@@H]2OC1OC(CO)C(O)C(O)C1O (some centres undefined) | -0.726% (inactive) |
| COc1cccc(-c2ccc([C@@H](Oc3cc(-c4ccc(C[C@H](N)C(=O)O)cc4)nc(N)n3)C(F)(F)F)cc2)c1 | 9.33% (inactive) |
| CCC[C@@H]1C[C@@H](C(=O)N[C@@H]([C@H]2O[C@H](SC)[C@H](O)[C@@H](O)[C@@H]2O)[C@@H](C)O)N(C)C1 | -2.67% (inactive) |
| CC1(CO)CC[C@]2(C(=O)O[C@@H]3O[C@H](CO)[C@@H](O)[C@H](O)[C@H]3O)CC[C@]3(C)C(=CCC4[C@@]5(C)C[C@H](O)[C@H](O[C@@H]6OC[C@@H](O)[C@H](O)[C@H]6O)[C@@](C)(CO)C5CC[C@]43C)C2C1 (some centres undefined) | 6.69% [at 11.5 µM] (inactive) |
| CC(C)CC1(C(=O)OCc2ccc(O[C@@H]3O[C@H](CO)[C@@H](O)[C@H](O)[C@H]3O)cc2)CC(=O)OC(C(=O)O)CC(=O)OCC2OC(O1)C(OC(=O)/C=C/c1ccc(O)cc1)C(O)C2O (some centres undefined) | 23.6% [at 11.5 µM] (inactive) |
| C[C@@H]1O[C@@H](O[C@H]2[C@H](OC(=O)[C@]34CCC(C)(C)C[C@H]3C3=CCC5[C@@]6(C)C[C@H](O)[C@H](O[C@@H]7O[C@H](CO[C@@H]8OC[C@H](O)[C@H](O)[C@H]8O)[C@@H](O)[C@H](O)[C@H]7O)C(C)(C)C6CC[C@@]5(C)[C@]3(C)C[C@H]4O)OC[C@@H](O)[C@@H]2O)[C@H](O)[C@H](O[C@@H]2OC[C@](O)(CO)[C@H]2O)[C@H]1O[C@@H]1OC[C@H](O)[C@H](O[C@@H]2OC[C@@H](O)[C@H](O)[C@H]2O)[C@H]1O (some centres undefined) | 10.3% [at 11.5 µM] (inactive) |
| COC(=O)C1=CO[C@@H](O[C@@H]2O[C@H](CO[C@@H]3O[C@H](COC(=O)/C=C/c4ccc(O)cc4)[C@@H](O)[C@H](O)[C@H]3O)[C@@H](O)[C@H](O)[C@H]2O)[C@@H]2C(CO)=CC[C@H]12 | 19.5% [at 25.6 µM] (inactive) |
| COc1cc(CC(COC2OC(CO)C(O)C(O)C2O)c2cc(/C=C/CO)cc(OC)c2O)ccc1O (centres undefined) | 0.0536% [at 25.6 µM] (inactive) |
| CC1(C)CC[C@]2(C(=O)O)CC[C@]3(C)C(=CCC4[C@@]5(C)CCC(O[C@@H]6OC[C@H](O)[C@H](O)[C@H]6O[C@@H]6O[C@H](CO)[C@@H](O)[C@H](O)[C@H]6O)[C@@](C)(CO)C5CC[C@]43C)[C@@H]2C1 (some centres undefined) | 10.1% [at 25.6 µM] (inactive) |
| C=C1[C@H]2[C@H](O[C@@H]3O[C@H](COC(=O)/C=C/c4cc(OC)c(O)c(OC)c4)[C@@H](O)[C@H](O)[C@H]3O)OC=C(C(=O)O)[C@H]2C[C@@H]1O | -1.09% [at 25.6 µM] (inactive) |
| C=CC1C(O[C@@H]2O[C@H](CO)[C@@H](O)[C@H](O)[C@H]2O)OC=C(C(=O)OC)C1Cc1nccc2c1[nH]c1ccccc12 (some centres undefined) | 3.74% [at 25.6 µM] (inactive) |
| N#CCc1ccc(O)cc1O[C@@H]1O[C@H](CO)[C@@H](O)[C@H](O)[C@H]1O | -10.7% (inactive) |
